Screening data: PubChem BioAssay, National Center for Advancing Translational Sciences (NCATS)
Shown are actives, neighbours in structure and some others; about 1.2% of the full set was active somewhere.
TRPV1 agonist = HTS Assay for Compounds that Act as Agonists of the Vanilloid Receptor 1 | 0.19% of 320,000 active | AID 540275, 2011 | Transient receptor potential cation channel subfamily V member 1 (Homo sapiens), Q8NER1 | activation, % at 8.33 µM | TRPV1-expressing cells, Fluo-8 calcium influx, agonist mode; in the data active = activation above about 80%; inconclusive = between about 30% and that limit
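TRPV1-expressing cells were cultured overnight at 35.5C and loaded with Fluo-8 calcium dye for 40 to 90 min at room temperature. After a 10 s baseline, compound was added and calcium influx was read kinetically for 3 min (ex 480/em 520 nm).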
hERG WT inh = qHTS for Inhibitors of KCHN2 3.1: Wildtype qHTS; Voltage-gated inwardly rectifying potassium channel KCNH2 (Homo sapiens), Q12809; U2OS, BacMam KCNH2, thallium flux FluxOr; hits give low values; activity change, % at 1.84 µM; 0.37% of 340,000 active;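 active = maximum activity change below -70%; inconclusive = maximum activity change between -70% and -50%; inactive = maximum activity change above -50%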
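U2OS cells transduced with wild-type KCNH2 virus are loaded with FluxOr dye for 45 min, and thallium flux is measured in kinetic reads before and after stimulation buffer. Rate constants are normalized to DMSO controls.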
KCNH2 3.1 block = qHTS for Inhibitors of KCHN2 3.1: Mutant qHTS | U2OS KCNH2 3.1, thallium flux FluxOr; hits give low values | activity change, % (tested at about 1.8 µM) | 0.95% of 340,000 active | AID 720553, 2013;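 active = maximum activity change below -70%; inconclusive = maximum activity change from -70% to -50%; inactive = maximum activity change above -50%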;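 note: thallium influx rate constant from kinetic fluorescence after stimulation buffer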
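We transduce U2OS cells with the mutant 3.1 virus, culture them overnight, load FluxOr with Red40 quencher for 45 min, then add stimulation buffer and read kinetically for 2 min to derive a normalized rate constant.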
TRPV1 potentiator = HTS Assay for Compounds that Act as Potentiators of the Vanilloid Receptor 1 | Transient receptor potential cation channel subfamily V member 1 (Homo sapiens), Q8NER1 | TRPV1-expressing cells, Fluo-8 calcium influx, capsaicin EC20 potentiation | AID 540277, 2011 | potentiation, % at 8.33 µM | 0.02% of 320,000 active; in the data active = potentiation above about 80%; inconclusive = between about 30% and that limit
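Cells expressing TRPV1 were dye-loaded with Fluo-8 and read kinetically: 10 s baseline, 3 min after compound (agonist portion), then 2 min after EC20 capsaicin (allosteric enhancer portion). Calcium-bound dye fluorescence at 480/520 nm.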
Numbers stand for hits; – = inactive; ? = inconclusive; · = not tested or not shown.

SMILES | TRPV1 agonist | hERG WT inh | KCNH2 3.1 block | TRPV1 potentiator
COc1cccc(CN2CCc3ccc(NC(=O)CCc4ccc(C)cc4)cc3C2)c1O | – | – | -81 | –
O=C(Nc1cccnc1)c1ccc(COc2ccccc2Cl)o1 | – | – | – | –
COC(=O)C1=C(C(=O)OC)[C@@H]2Nc3ccccc3[C@@]23C[C@@H](C(=O)OC)N(C(=O)c2ccc(Br)cc2)C3=N1 | – | – | -114 | –
COc1ccc(/C=C/CN2CCCC(C(=O)c3ccc(OC)c(F)c3)C2)cc1 (stereo unspecified) | – | – | -90 | –
Cc1nc(SCC(=O)NC2(C#N)CCCC2)n(CC(C)C)c1C | – | – | – | –
C[C@H](CO)N1C[C@H](C)[C@H](CN(C)C(=O)Cc2ccccc2)OCc2cnnn2CCCC1=O | · | -264 | – | ·
Ic1ccc(N2CCN(Cc3c[nH]c4ncccc34)CC2)cc1 | – | – | -79.3 | –
CC1CCN(S(=O)(=O)c2ccc3c(c2)c(=O)c(C(=O)N2CCOCC2)cn3C)CC1 | – | – | -127 | –
O=C(c1cccc(S(=O)(=O)N2CCOCC2)c1)N(Cc1ccc(F)cc1)Cc1ccco1 | – | – | -135 | –
CCOc1ccc(CN2CCN(Cc3cccc4c3OCO4)CC2CCO)cc1 (stereo unspecified) | – | – | – | –
O=C(COC(=O)c1cccnc1Cl)Nc1ccc(N2CCOCC2)cc1 | · | – | – | ·
CCCN1C(=O)/C(=C/C=C2\N(CC)c3ccccc3C2(C)C)SC1=S | – | -91 | – | –
CCOC(=O)C1(CCOc2ccccc2)CCN(Cc2cc(OC)c(O)c(OC)c2)CC1 | – | – | -77 | –
CC1CCN(C(=O)CCCOc2ccc(Cl)cc2)CC1 | 80.4 | – | – | –
COc1cc2c(c(OC)c1OC)-c1c(cc(OC)c(OC)c1OC)C[C@H](C)[C@H](C)C2 | ? | -74 | -174 | –
COc1ccc(CCNC(=O)CSCc2ccc([N+](=O)[O-])cc2)cc1 | – | – | – | –
CCc1nn2c(N3CCOCC3)cc(C)nc2c1-c1ccccc1 | – | – | – | –
Cc1ccc(CCNC(=O)C2CCC(=O)N(Cc3ccccc3F)C2)o1 (stereo unspecified) | – | – | · | –
Cn1c(O)c(N=NC(=O)CNC(=O)/C=C/c2ccccc2)c2ccccc21 | – | – | -184.4 | –
COc1cccc(-c2nn(C)c3sc(C(=O)NCc4ccc(C)o4)cc23)c1 | – | – | – | –
Cc1ccc(S(=O)(=O)Nc2ccccc2F)cc1C(=O)NCc1ccco1 | – | – | – | –
O=C(Nc1cccc(S(=O)(=O)N2CCOCC2)c1)C1CC(=O)N(c2ccc3c(c2)OCCO3)C1 (stereo unspecified) | – | – | – | –
Cc1ccc(CNC(=O)C2CCC(=O)N2C(C)C)cc1 (stereo unspecified) | – | – | – | –
COCCNC(=O)c1ccc(CN2CCOCC2)cc1 | – | -133.2 | – | –
COc1ccccc1C(=O)Nc1ccnn1C1CCN(CCCC2CCCC2)CC1 | – | -143 | -114 | –
SMILES | TRPV1 agonist | hERG WT inh | KCNH2 3.1 block | TRPV1 potentiator
Cc1cc(C)n(-c2ccc([N+](=O)[O-])cc2)n1 | – | – | -107 | –
O=C(CSc1cccc[n+]1[O-])Nc1c(Br)cc([N+](=O)[O-])cc1Br | – | – | -132.9 | –
CCC(C)(C)NC(=O)C(OC(=O)c1cc2sccc2n1C)c1ccc(OC)cc1 (stereo unspecified) | – | – | – | –
Oc1cccc(/C=N/Nc2cc(N3CCOCC3)nc(N3CCOCC3)n2)c1 | 93 | – | – | –
N#CC1=C(N)NC(SCC(=O)Nc2ccc(Br)cc2)=C(C#N)C12CCCCC2 | – | -145.8 | – | –
CCOCCCNC(=O)CN1C(=O)CSc2ccccc21 | – | – | -71.8 | –
COc1cc2c(cc1OC)CN(CC(=O)Nc1ccccc1C(=O)NC1CC1)CC2 | – | – | – | –
O=C(NCCc1c[nH]c2ccccc12)c1ccc2c(c1)OCO2 | – | – | – | –
Cn1c2c(c(=O)n(C)c1=O)C(c1ccccc1Cl)C(C#N)=C(N)O2 (stereo unspecified) | – | – | -104.7 | –
COc1cc(NC(=O)c2ccc3c(SCC(=O)O)c4c(nc3c2)CCCC4)cc(OC)c1OC | – | · | -77.1 | –
CC(=O)Nc1cccc(C(=O)Nc2cc(C(F)(F)F)ccc2-n2cncn2)c1 | · | – | – | ·
COc1ccc(C(=O)C2CCCN(Cc3cccn3-c3ccc(Cl)cn3)C2)c(OC)c1 (stereo unspecified) | – | – | -73 | –
NC(=O)c1ccc(NC(=O)CC23CC4CC(CC(Br)(C4)C2)C3)cc1 | – | – | – | –
Oc1ccc(N2CCN(c3ccnc4cc(Cl)ccc34)CC2)cc1 | – | – | – | –
CC1CCN(CCOCCOc2ccccc2-c2ccccc2)CC1 | – | – | – | –
COc1ccc(CNC(=O)COC(=O)/C=C/c2cccc(Br)c2)cc1OC | 86.6 | – | – | ?
CCN(C(=O)COC(=O)c1cncc(Br)c1)C1CCS(=O)(=O)C1 (stereo unspecified) | – | – | – | 80
O=C(CNc1cccc(C(F)(F)F)c1)N/N=C/C1CCCCC1 | 97 | – | – | –
COc1ccc(C(=O)N/N=C\C(C)=C\c2ccccc2)cc1OC | · | – | -98 | ·
COc1ccc(NC2CCCN(C(=O)CCOc3ccccc3)C2)cc1 (stereo unspecified) | 82 | – | – | –
Clc1cccc(-c2ccc(-c3nc4ccccn4c3NCc3ccccc3)cc2)c1 | · | – | – | ·
O=[N+]([O-])c1ccc(CN2CC(N3CCN(CCO)CC3)CS2(=O)=O)cc1 (stereo unspecified) | · | – | – | ·
Cc1nc(NCCc2ccccc2)c2oc3ccccc3c2n1 | 82 | – | – | –
CCC(C(=O)OCC(=O)NCc1ccc2c(c1)OCO2)c1ccccc1 (stereo unspecified) | · | – | – | ·
CN(CCOc1ccc(Br)cc1)CC(O)COc1ccc(C#N)cc1 (stereo unspecified) | – | -113.0 | -119.6 | –
SMILES | TRPV1 agonist | hERG WT inh | KCNH2 3.1 block | TRPV1 potentiator
CCC(C)N(NC(C)=O)c1nc(Cl)nc(NC(C)C)n1 (stereo unspecified) | – | – | · | –
CC(Nc1ccc(Cl)cc1)c1cc(Cl)ccc1O (stereo unspecified) | – | – | – | –
Cc1ccc(OCCCC(=O)NNC(=O)c2ccccn2)cc1 | · | – | – | ·
O=C1NC(c2cccc(OCc3ccccc3)c2)Nc2ccccc21 (stereo unspecified) | · | – | – | ·
CC1(C)C(=O)Nc2ccccc2N1C(=O)COC(=O)c1cc([N+](=O)[O-])ccc1N | – | – | – | –
COc1ccc(S(=O)Cc2ccc(C(=O)NCc3cccc(OC)c3)o2)cc1 (stereo unspecified) | – | – | – | –
COc1ccc([C@]23Cc4cc(OC)c(OC)cc4C(O2)C2=C(CC(C)(C)CC2=O)O3)cc1 | – | · | · | –
COc1ccc(N)c2c1C(=O)c1ccccc1C2=O | – | – | -98 | –
